For 30 sequences, z-score results are on record in PubChem BioAssay AID1508600 (Functional Genomics Laboratory (NCATS/FGL), 2020).

In all, about 53,000 sequences went through this assay and about 3,700 (7%) were called active. Shown is part of a subset that was picked to be rich in actives. Values without a mark were called inactive.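 The calls were made as follows: active = gene knockdowns whose robust z-score for IL-1 alpha signal is at least 2 or at most -2, so actives lie on both sides; inactive = the rest.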

This test can be described thus: Components of the Cytosolic LPS Sensing Pathway: Gene Identification via Genome-wide siRNA Screen.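 Also: robust z of the log signal after scaling to non-targeting control siRNA wells of the plate.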 The settings on record: RAW264.7 macrophages, IL-1a HTRF, actives lie on both sides, screened at 100 nM (by protocol), cells primed 5 h with Pam3CSK4 first. Summed up:
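RAW264.7 mouse macrophages reverse-transfected with single siRNAs (100 nM final) for 48h, primed with Pam3CSK4 for 5 hours, then transfected with LipidA for 24 hour. Supernatant IL-1a read by HTRF; values normalized to negative-control median, log-transformed robust z-scores.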
Turning to GGGUUUGUGGGAUACAAUCTT against Smarce1, the z-score was 2.97 (active).

With GGAACACAUUACCUCAAUUTT against Lipt2, the z-score is -0.705.

Consider GCUUCAGUAUUUAUUUGCUTT against Usp28, for which the z-score is 2.27 (active).

As for CCUGAAAGAUAACAAGUGGTT against Rnls, the z-score was 0.0112.

On to CCACAGGGAGACAUGAUAUTT against Coprs, for which the z-score was -0.292.

Turning to GGCUGUUAGAGGAAGAGAUTT against Ube3b, the z-score is 1.64.

Consider GGAGCUCUUUGAGUACAUCTT against Ift46, for which the z-score is 2.48 (active).

As to GUUUUACAAAUUCCUCCAUTT against Olfr1447, the z-score was 0.345.

Turning to GGGACAUGAGUAACUGAUGTT against Dhx8, the z-score is -0.908.

GGCACAGAAGAAUGAGAGATT against Schip1: the z-score was 0.217.

GGGACUCUUCACUUGAAAUTT against Ccl3: the z-score was -3.8e-05.

For the sequence GGUAGAUCCUAUCCUGUCUTT against Foxo4, the z-score was -2.57 (active).

Consider CGCCUACUGCUUCAGGAUATT against Cgrrf1, for which the z-score is 1.27.

As to GCUGAUGCUCCAUUGAAUGTT against Prr27, the z-score is 0.228.

Turning to GCCACUUAAUGUCACUUUATT against Bag2, the z-score is 0.652.

Consider GCGGCGCAUGACUGAAAGATT against Chd8, for which the z-score is 0.86.

Take GUCAUGGUAGGGAUUUACATT against Taar4: the z-score is -2.83 (active).

As to GCUGUAAUUCCUAAGUUAUTT against Ubxn6, the z-score was 0.268.

Take GGCUAAGGAAUGUCAAUAATT against Dnajc5g: the z-score is 0.0787.

Turning to GGAUAUACACAACAGGCACTT against Tceal9, the z-score was 0.422.

As to GGUACGAGUGAUCGUACUUTT against 5330438I03Rik, the z-score is 0.54.

CCUGGAUGCAGGUUAAGCUTT against Dppa5a: the z-score is -0.817.

Regarding GGAACGAACUCAUUAAAACTT against Abhd3, the z-score was -0.736.

As for GCUGGAAGAAAACUUCUAUTT against Jade2, the z-score is 2.49 (active).

GGACCCAGCUCCUGUACAUTT against Ypel3: the z-score is 2.31 (active).

Consider GGCCUUAAAAUACCUUUGATT against Srpx, for which the z-score was 1.12.

GGAAAUCUGUUCUUGAAGGTT against Pcdhb4: the z-score is -0.0811.

With GCCCAAAGGUCAAGGAUAUTT against Rptn, the z-score is -0.036.

For GGCAAUAUGUCGUAUGUAATT against Sfmbt2, the z-score was -2.13 (active).

Regarding GGAGAACAGUCUUGAGAAATT against Crisp3, the z-score was -0.712.
